Measured values published in PubChem BioAssay (Tox21).
Inconclusive results are not listed. Values without a mark were called inactive. The source made the active and inactive calls. Calls come from the whole dose curve; as a rule, active = well fitted cell-killing curve with a large enough effect in the repeat runs; inconclusive = weak or mixed curves, or effect the other way; inactive = flat fitted curve, though single readings scatter.

assay: qHTS RealTime-Glo MT Cell Viability Assay in HEK293 cells - 8 hour (AID 1224887); conditions: RealTime-Glo luminescence; series mostly up to 76.8 µM; activity change, negative = cytotoxicity: at the top concentration; note: nearly all actives have a fitted effect of over 50% in size; for activity change, negative = cytotoxicity: top concentration of the series differs between compounds
Description: U.S. Tox21 Program National Center for Advancing Translational Sciences [NCATS] NIH Chemical Genomics Center [NCGC] U.S. Environmental Protection Agency [EPA] National Institutes of Environmental Health Sciences [NIEHS] National Toxicology Program [NTP] U.S. Food and Drug Administration [FDA] Tox21 Assay Overview: Measure of cell viability is critical in the cell-base assay. Analysis of cell viability is necessary for the characterization of cell responses to cytotoxic drugs and environmental stress. A RealTime-Glo MT Cell Viability Assay to monitor cell viability in real time of continues cell culture during 40 hours of compound treatment was used to screen Tox21 10K library compounds in Hek293 cells. The RealTime-Glo MT Cell Viability Assay is a nonlytic, homogeneous, bioluminescent method to measure cell viability in real time using a simple, plate-based method. The assay involves adding NanoLuc luciferase and a cell-permeant prosubstrate to cells in culture. Viable cells reduce the proprietary prosubstrate to generate a substrate for NanoLuc luciferase. This substrate diffuses from cells into the surrounding culture medium, where it is rapidly used by the NanoLuc Enzyme to produce a luminescent signal. The signal correlates with the number of viable cells, making the assay well suited for cytotoxicity studies.
Tox21 Assay Protocol Summary: The mixture of Hek293 cell suspension and reagents were dispensed at 600cells/6 ul/well in 1536-well tissue culture treated black solid bottom plates using a Multidrop dispenser. After the assay plates were incubated at a 37 C/5% CO2 incubator for 5 hours, 23 nL of compounds dissolved in DMSO, positive and negative controls was transferred to the assay plate by a pintool work station. The plates were incubated at 37 C for 40 hours. The luminescence intensity were measured at 0h, 8h, 16h, 24h, 32h and 40h time points using ViewLux plate reader during compound treatment.
% is set by controls: 0 for no effect and ±100 for the full control effect; potency is the fitted concentration of half-maximal effect.

Compound	activity change, negative = cytotoxicity	Potency
COc1ccc(OC)c(Cl)c1	13.1%	–
CC(=O)N[C@@H](CCC(=O)O)C(=O)O	-0.193% [at 35.3 µM]	–
CC(CC=O)CCCC(C)(C)O (stereo not given)	0.42%	–
CCCCOCCOC(=O)COc1nc(Cl)c(Cl)cc1Cl	20.2%	–
O=C(O)CCSSCCC(=O)O	-1.62%	–
O=C(NCC(O)CO)c1c(I)c(C(=O)NCC(O)CO)c(I)c(N(CCO)C(=O)CO)c1I (stereo not given)	6.29% [at 35.3 µM]	–
O=C(O)C(=O)Cc1ccccc1	11.1%	–
COc1ccc2c(c1)C(=O)N(CCc1ccc(S(=O)(=O)NC(=O)NC3CCCCC3)cc1)C(=O)C2(C)C	-4.36% [at 35.3 µM]	–
O=C1c2ccccc2C(=O)C1c1ccccc1	1.8% [at 35.3 µM]	–
Nc1cccc(O)c1	-4.1%	–
CCOCCOCCOCC	13.1%	–
CC(=O)Nc1ccc(S(=O)(=O)Cl)cc1	3.16%	–
O=S(O)(O)=S	0.371% [at 6.97 µM]	–
CCCCCCCCCCCCCC	4.08%	–
O=C1CCCC(=O)O1	4.23%	–
Nc1ccc([N+](=O)[O-])c(N)c1	2.93%	–
CC(COC(C)(C)C)OCCCO (stereo not given)	12.5%	–
N[C@@H](CCC(=O)Nc1ccc([N+](=O)[O-])cc1)C(=O)O	5.15%	–
COCCOCCOCCOCCOCCO	-10.4%	–
C=C1CC/C=C(\C)CC[C@@H]2[C@@H]1CC2(C)C	5.09%	–

Compound	activity change, negative = cytotoxicity	Potency
Brc1ccc(-c2ccccc2)cc1	-3.04%	–
CCOC(=O)c1ncn2c1CN(C)C(=O)c1cc(F)ccc1-2	-15% [at 35.3 µM]	–
CN(C)CCOCCO	-14.1%	–
CCCOC(=O)C(C)O (stereo not given)	-21.3%	–
CC(C)C[C@H](NC(=O)CNC(=O)[C@H](Cc1ccc(O)cc1)NC(=O)[C@H](CO)NC(=O)[C@H](Cc1c[nH]c2ccccc12)NC(=O)[C@H](Cc1cnc[nH]1)NC(=O)[C@@H]1CCC(=O)N1)C(=O)N[C@@H](CCCN=C(N)N)C(=O)N1CCC[C@H]1C(=O)NCC(N)=O (stereo in doubt)	11.5% [at 35.3 µM]	–
O=C(OCC(O)CO)c1ccccc1Nc1ccnc2c(C(F)(F)F)cccc12 (stereo not given)	–	3.79 µM (active)
O=S(=O)(O)c1cc(O)c2ccc(Nc3ccccc3)cc2c1	-6.78%	–
COC(=O)CCc1ccc(OCC(O)CNC(C)C)cc1 (stereo not given)	0.145% [at 35.3 µM]	–
CCCCCCCCC1CCC(=O)O1 (stereo not given)	6.16%	–
CC(S)C(=O)NCC(=O)O (stereo not given)	11.8% [at 35.3 µM]	–
CCN1CCc2nc(N)oc2CC1	3.32% [at 35.3 µM]	–
CCOCCOC(=O)/C=C/c1ccc(OC)cc1	3.25% [at 35.3 µM]	–
O=P(O)(O)OP(=O)(O)O	11.2%	–
O=C(OCC1(COC(=O)c2cccnc2)CCCC(COC(=O)c2cccnc2)(COC(=O)c2cccnc2)C1O)c1cccnc1	2.88% [at 35.3 µM]	–
BrCc1cccc(Oc2ccccc2)c1	0.0287%	–
Cc1cccc2nccnc12	13.7%	–
COP(=O)(OC)OC(c1ccc(Cl)cc1)P(=O)(OC)OC (stereo not given)	16.2% [at 35.3 µM]	–
CCCCCCOC(=O)CC	6.11%	–
C=CC(OCC)OCC	4.54%	–
O=C(O)Cc1ccc(Cl)cc1Cl	8.96%	–
